# 14-3-3 Bad inh = inhibitors of 14-3-3 zeta/Bad binding, primary screen, biochemical, TR-FRET, bovine 14-3-3 zeta; 14-3-3 protein zeta/delta (Bos taurus), P63103; TR-FRET 14-3-3zeta/Dy647-pBad peptide displacement, 1 h; inhibition, % at 21.7 µM; 220,000 tested, 0.71% active; AID 781, 2007;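 active = inhibition above about 70%, limit read from the data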;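 also: 0% = full 14-3-3 plus peptide FRET controls and 100% = background without 14-3-3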
# Target sequence (P63103 whole entry, looked up): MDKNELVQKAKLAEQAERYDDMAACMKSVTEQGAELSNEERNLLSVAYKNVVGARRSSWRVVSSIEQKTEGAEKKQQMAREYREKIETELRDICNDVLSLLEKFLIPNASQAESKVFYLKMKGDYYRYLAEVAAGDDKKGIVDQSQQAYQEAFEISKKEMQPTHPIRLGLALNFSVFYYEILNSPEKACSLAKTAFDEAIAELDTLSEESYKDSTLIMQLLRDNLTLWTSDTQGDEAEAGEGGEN
# UBC9 SUMO inh = inhibitors of in vitro SUMOylation cascade, primary screen, biochemical, HTRF, uHTS; 290,000 tested, 0.36% active; HTRF SUMOylation assay, SAE1/SAE2 + UBC9; AID 2006, 2009; inhibition, % at 35 µM; SUMO-conjugating enzyme UBC9 (Homo sapiens), P63279; in the data active = inhibition above about 50%, passing the limit was not always enough; inconclusive = no clear call, values can overlap the other calls
# Target sequence (P63279 whole entry, looked up): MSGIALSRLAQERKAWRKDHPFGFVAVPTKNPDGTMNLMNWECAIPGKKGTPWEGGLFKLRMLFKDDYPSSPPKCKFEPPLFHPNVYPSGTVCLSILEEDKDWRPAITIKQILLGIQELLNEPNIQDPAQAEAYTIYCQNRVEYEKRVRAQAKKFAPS
# p47phox inh = p47phox/p22phox peptide binding inhibitors, primary screen, biochemical, uHTS, NADPH oxidase regulatory subunit | fluorescence polarization, 2 h | 220,000 tested, 0.53% active | Neutrophil cytosol factor 1 (Homo sapiens), P14598 | inhibition, % at 24.7 µM;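 also: 0% = p47phox with labelled peptide and 100% = labelled peptide alone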
# eIF4E-4G inh = eIF4E–eIF4G protein interaction inhibitors, primary screen, biochemical, uHTS, TR-FRET, eIF4GI fragment. Eukaryotic translation initiation factor 4E (Mus musculus) + Eukaryotic translation …. TR-FRET eIF4E-eIF4GI(517-606) binding, 2 h. inhibition, % at 21.7 µM. 220,000 tested, 0.37% active. AID 782, 2007;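 also: 0% = full FRET control wells and 100% = background wells lacking eIF4GI fragment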
# * = called active by the depositor; ? = inconclusive; / = no result given; + = active, no number; [ ] = another dose, or the depositor's remark. Rows were chosen to be rich in hits. Some 1.3% of all compounds tested hit in one or more screens of this group.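 The calls were made as follows, unless noted: active = inhibition above about 30% (limit read from the data); inactive = the rest.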
SMILES,14-3-3 Bad inh,UBC9 SUMO inh,p47phox inh,eIF4E-4G inh
COc1ccc(-c2ccc3c(N)c(C(=O)NC(C)C)sc3n2)cc1OC,-1,9,-22,-5
S=C(Nc1cccnc1)Nc1cccc2cnccc12,-1,97*,-6,-5
Cc1ccc2nc(=O)c(NNc3ccccc3)cnc2c1,-14,-11,4,1
CCN1CCN(Cc2ccc(NC(=O)c3cc(NC(=O)c4cncc(-c5ccc(C#N)cc5)c4)cc(OC)c3)cc2C(F)(F)F)CC1,-58,-28,69*,-110
O=C(Nc1ccc(-c2nc3cc(NC(=O)c4cccs4)ccc3o2)cc1)c1cccs1,74*[fluorescence artefact?],12,10,-44
Cc1cccc(C(=O)Nc2ccc3c(c2)ncn3C)c1,/,-7,/,/
CC(=O)N(C)C1=C(O)c2ccccc2C(=O)C1=O,70*,-9,5,-4
Cc1ccc(C)c(N2CCN(C(=O)C(Cc3ccccc3)n3cccc3)CC2)c1 (configuration not stated),9,-10,-5,67*[fluorescence artefact?]
CCC(=O)Nc1nc2ccccc2n1CCN1CCOCC1,0,12,38*,6
COc1ccccc1CC(=O)Nc1cccc(C)n1,-13,-1,-1,-1
CC12CC3CC(C)(C1)CC(CN1CCOCC1)(C3)C2,7,-2,39*,9
Cc1nc(NC(=O)c2ccc(-c3cc4ccccc4oc3=O)cc2)ccc1Br,66,10,12,-5
COc1ccc(/C=C2\CCc3c2nc2ccccc2c3C(=O)O)cc1OC,1,29,-12,-1
COc1ccc(/C(C)=N/NC(=S)NCc2ccco2)cc1,3,17,-6,1
Cc1cc(C)cc(-n2ncc3c2CCCC3NC(=O)c2ccccc2N2CCOCC2)c1 (configuration not stated),/,-6,/,/
CCCc1nc(-c2cc3ccccc3[nH]c2=O)no1,96*,17,-1,-1
Oc1ccc(C(c2nnnn2C2CCCC2)N2CCc3ccccc3C2)cc1 (configuration not stated),76*,0,-6,3
O=C(O)c1cccc(NC(=O)C2CC(=O)N(Cc3ccccc3)C2)c1 (configuration not stated),76*,5,6,-5
Cc1noc(C)c1COC(=O)Cc1ccc(Cl)c(Cl)c1,-5,-4,+,-3
Cc1ccc(C(=O)NC(=O)OCCn2c(C)cnc2[N+](=O)[O-])cc1,74*,2,10,1
Cc1nn2c(COc3ccc(NC(=O)C(C)C)cc3)nnc2c2ccccc12,85*,14,-7,0
CC1(C)Cc2ccccc2C(=NC(Cc2c[nH]c3ccccc23)C(=O)O)N1 (configuration not stated),/,7,/,/
O=C1/C(=C\c2ccco2)SC(=S)N1c1ccc(O)cc1,2,57*,-21,-2
CC(=O)Nc1cccc(C(=O)N2CCC(n3nccc3NC(=O)CC(C)C)CC2)c1,/,1,/,/
COc1ccc(NC(=O)NC2(C(=O)N3CCCCC3)CCCCC2)cc1,/,12,/,/
SMILES,14-3-3 Bad inh,UBC9 SUMO inh,p47phox inh,eIF4E-4G inh
CCCCCCCCCCCCCCCC[n+]1cccc(C(=O)N(CC)CC)c1,98*[fluorescence artefact?],-7,108*,77*[fluorescence artefact?]
CN(C)c1ccc(/C=C/C=C2/SC(=S)N(c3ccccc3)C2=O)cc1,-15,4,107*,-4
COc1cc2c(cc1/C=C/C(=O)O)OC(C)C2 (configuration not stated),16,55*,-3,6
CCNC(=O)COC(=O)CCNC(=O)c1ccc(Cl)cc1,-4,12,-11,1
CSc1nsc(SCC(=O)N2CCc3ccccc32)n1,-5,7,-31,38*
O=C(NCCN1CCOCC1)c1csc2c1CCCC2,-2,12,71*,3
CCOC(=O)C1(Cc2ccccc2)CCN(C2Cc3ccccc3C2)CC1,-8,-1,-3,1
O=C(NC1CC1)C1=C[C@@H](C2CC2)C[C@@H](OCc2ccc(CO)cc2)O1,1,25,-11,34*
COc1ccc(C(=O)CN2C(=O)C(C)(C)Oc3ccc(C(=O)N4CCCCCC4)cc32)cc1,3,17,-16,-3
CSc1nc2ccc(NS(=O)(=O)c3ccc([N+](=O)[O-])cc3)cc2s1,0,17,-9,4
CS(=O)(=O)N1CCC(C(=O)N2CCN(c3cccc(Cl)c3)CC2)CC1,0,12,-4,1
Cc1cc(N2CCOCC2)nc2cc(O)ccc12,80*,0,-6,-5
O=C1CCN(C2CCN(Cc3nc(Cc4ccccc4F)no3)CC2)CCN1,-5,4,-6,4
O=c1oc2ccccc2c2oc3cc(O)c(O)cc3c12,15,25,-34,9
C=CCn1c(SCC(=O)c2[nH]c(C)c(C(C)=O)c2C)nnc1-c1ccncc1,7,-3,-8,-1
CC(=O)CSc1nnc(-c2cnccn2)n1-c1ccccc1,-1,23,40*,-4
O=C(Cn1c(O)c(/C=C2\C=Nc3ccccc32)sc1=O)N1CCOCC1,-2,-18,-8,4
Clc1cccc(Cl)c1C1Nc2cccc3cccc(c23)N1,/,56*,/,/
O=c1c2ccccc2nc2c3ccccc3cnn12,80*,29,-4,7
OCC1(Cc2cccc(F)c2)CCN(Cc2ccc3cccc(F)c3n2)CC1,21,14,-10,0
O=C(COc1c(Br)cc(Br)cc1Br)N/N=C/c1ccco1,/,11,/,/
CC(=O)c1ccc(N2Cc3ccccc3C2=NC(=O)c2cccs2)cc1,27,16,38*,13
C=CCn1c(SCC#N)nnc1-c1ccc2ncccc2c1,-6,-4,-5,98*
O=C(NCc1cn(-c2ccccc2)nc1-c1ccccc1)c1cc([N+](=O)[O-])cc([N+](=O)[O-])c1,96*,9,-28,-7
Cc1cccc(C)c1NC(=O)C1=C(O)c2sccc2N(C)S1(=O)=O,-7,23,8,-2
SMILES,14-3-3 Bad inh,UBC9 SUMO inh,p47phox inh,eIF4E-4G inh
Cn1cccc1/C=N/NC(=O)c1sc2cc(Cl)ccc2c1Cl,-2,56*,-13,3
COc1ccccc1Oc1ccc2c(c1)C(=O)N(c1cccc3ncccc13)C2=O,-8,-5,36*,10
O=C1CC2(CCCC2)C(=O)N1c1ccc(S(=O)(=O)NCC2CC2)cc1Cl,6,11,-5,-1
Cc1ccc(-n2c(Cc3cccs3)nnc2SCC(=O)Nc2ccc(F)c(F)c2)cc1,-4,8,75*,-18
CCN(CC)c1ccc(/C=C/c2cc(-c3ccccc3)c3ccccc3n2)cc1,-10,5,-110,13
O=C(COC(=O)Cc1cccc(C(F)(F)F)c1)NCC1CCCO1 (configuration not stated),12,10,65*,5

# Source: PubChem (several laboratories)
